78 molecules from PubChem BioAssay AID1259421 (Broad Institute, 2018) can be followed below.

“And” between values parts separate entries of the source, which are not always exact repeats. Identical values can stand only once. Screen size: about 6,400 compounds; about 610 (9.5%) were called active. Cut-off read from the data, not from the text of the source: active = activity change below about -70%; inconclusive = no clear call, values can overlap the other calls; inactive = above that. Only a selection was taken, and actives are over-represented in it overall. Some compounds were tested as several samples or in several runs, with calls that do not always agree.

A short description of the experiment: Toxoplasma gondii ME49Luc growth in HeLa cells, luciferase, no IFN-y, primary screen (AID 1259421). The following applies: T. gondii ME49Luc in HeLa, 72 h, stronger effect = lower value, concentration not given here.
Take `Cc1cc(C)c(CNC(=O)c2cc(-c3ccc(CN4CCOCC4)cc3)cc3c2cnn3C2CCCC2)c(=O)[nH]1`: the activity change, negative = inhibition was -31% (inactive).

As for `C[C@]12CCc3occc3C1CC[C@@]13C[C@@H](CCC12)[C@@](O)(CO)C3` (stereo partly drawn), the activity change, negative = inhibition is -13.6% (inactive).

For the molecule `CCCCc1nc2cc(/C=C/C(=O)NO)ccc2n1CCN(CC)CC`, the activity change, negative = inhibition is -75.3% (active) and -94% (active).

In the case of `C[C@@H](NCCCc1cccc(C(F)(F)F)c1)c1cccc2ccccc12`, the activity change, negative = inhibition is 58.2% (inactive).

As to `O=c1n(CC2CO2)c(=O)n(CC2CO2)c(=O)n1CC1CO1` (stereo not drawn), the activity change, negative = inhibition was 36.1% (inactive).

On to `CC(=O)O[C@H]1C[C@@]2(C)[C@@H](C[C@@H](O)C3[C@]2(C)CC[C@H]2[C@H](C)[C@H](O)CC[C@]32C)/C1=C(/CCC=C(C)C)C(=O)O` (stereo partly drawn), for which the activity change, negative = inhibition was -16.8% (inactive) and -21.5% (inactive).

`N#CC(C#N)=C(N)/C(C#N)=C/c1cc(O)c(O)c(O)c1`: the activity change, negative = inhibition was 5.32% (inactive).

As to `CN(C)CC/C=C1\c2ccccc2Sc2ccc(Cl)cc21`, the activity change, negative = inhibition is -58.2% (inactive).

Take `Cc1ccc(NC(=O)c2ccc(CN3CCN(C)CC3)cc2)cc1Nc1nc(-c2cccnc2)cs1`: the activity change, negative = inhibition is 47.7% (inactive).

Consider `Nc1nccc(Oc2ccc(NC(=O)c3c[nH]cc(-c4ccc(F)cc4)c3=O)cc2F)c1Cl`, for which the activity change, negative = inhibition was -76.8% (active).

With `Cc1cn(C2CC(N=[N+]=[N-])C(CO)O2)c(=O)[nH]c1=O` (stereo not drawn), the activity change, negative = inhibition is 10.1% (inactive).

For `NC(=NCCCCCCN=C(N)/N=C(\N)Nc1ccc(Cl)cc1)/N=C(\N)Nc1ccc(Cl)cc1`, the activity change, negative = inhibition is -58% (inactive).

For `N[C@@H](CSCC(=O)O)C(=O)O`, the activity change, negative = inhibition is 14.1% (inactive).

For the molecule `CC1(C)C2CC[C@]3(C)[C@H](C(=O)C=C4[C@@H]5C[C@@](C)(C(=O)O)CC[C@]5(C)CC[C@]43C)[C@@]2(C)CC[C@@H]1OC(=O)CCC(=O)O` (stereo partly drawn), the activity change, negative = inhibition is 6.15% (inactive) and 3.75% (inactive).

As for `CC(=O)SCCC(=O)N1C(C)CCCC1C(=O)O` (stereo not drawn), the activity change, negative = inhibition was 20.2% (inactive).

In the case of `Clc1ccc(C(Cn2ccnc2)OCc2ccc(Sc3ccccc3)cc2)c(Cl)c1` (stereo not drawn), the activity change, negative = inhibition was -73.4% (active).

`CCCCCCCCCCC(C)(C)C(=O)Nc1c(OC)cc(OC)cc1OC`: the activity change, negative = inhibition is 16.9% (inactive).

In the case of `Cc1[nH]c(/C=C2\C(=O)Nc3ccc(S(=O)(=O)Cc4c(Cl)cccc4Cl)cc32)c(C)c1C(=O)N1CCC[C@@H]1CN1CCCC1`, the activity change, negative = inhibition was -78.2% (active) and -84% (active) and -67.3% (inactive).

Consider `CC(=O)OCCN1C(=O)c2c(C)nc3ccc(S(=O)(=O)N4CCOCC4)cc3c2C1=O`, for which the activity change, negative = inhibition was -1.17% (inactive).

`O=C(c1c(O)c2ccc(Cl)cc2[nH]c1=O)C1CC1`: the activity change, negative = inhibition was 3.48% (inactive) and 5.32% (inactive).

Consider `O=C(Nc1ccc([N+](=O)[O-])cc1Cl)c1cc(Cl)ccc1O`, for which the activity change, negative = inhibition was -93% (active) and 4.01% (inactive).

Regarding `C=C1/C(=C\C=C2/CCC[C@]3(C)[C@@H]([C@H](C)/C=C/[C@H](C)C(C)(C)O)CC[C@@H]23)C[C@@H](O)C[C@@H]1O`, the activity change, negative = inhibition was 13.5% (inactive).

As to `FC(F)(F)c1ccccc1-n1ccnc1`, the activity change, negative = inhibition was -1.27% (inactive).

As for `CCC1(c2cnc[nH]2)Cc2ccccc2C1`, the activity change, negative = inhibition was 52.1% (inactive).

On to `CN1[C@@H]2CC(OC(=O)[C@H](CO)c3ccccc3)C[C@H]1[C@H]1O[C@H]12` (stereo partly drawn), for which the activity change, negative = inhibition was 23.8% (inactive).

For `O=Cc1ccc(CO)o1`, the activity change, negative = inhibition was 3.95% (inactive).

For the molecule `C#Cc1cccc(Nc2ncnc3cc(OCCOC)c(OCCO)cc23)c1`, the activity change, negative = inhibition is -30.3% (inactive).

On to `CCOc1ccn(-c2ccc(F)cc2)c(=O)c1C(=O)Nc1ccc(Oc2ccnc(N)c2Cl)c(F)c1`, for which the activity change, negative = inhibition was 0.966% (inactive).

Take `CO/N=C(/C(=O)NC1C(=O)N2C(C(=O)OC(C)OC(C)=O)=C(COC(N)=O)CSC12)c1ccco1` (stereo not drawn): the activity change, negative = inhibition was 4.1% (inactive).

Consider `O=S(=O)(O)c1cc(I)c(O)c2ncccc12`, for which the activity change, negative = inhibition is 9.1% (inactive) and 15.9% (inactive).

With `OC1C(O)C(O)C(O)C(O)C1O` (stereo not drawn), the activity change, negative = inhibition is 18.3% (inactive).

`COc1ccc(CN(CCN(C)C)c2ncccn2)cc1`: the activity change, negative = inhibition was 10.1% (inactive) and 11.2% (inactive).

With `COc1ccc(CCN(C)CCCN2CCc3cc(OC)c(OC)cc3CC2=O)cc1OC`, the activity change, negative = inhibition was 10.1% (inactive).

As for `CCOC(=O)C1CN(Cc2ccccc2)C(=O)C1=O` (stereo not drawn), the activity change, negative = inhibition was 16.6% (inactive) and 1.66% (inactive).

As to `O=C(O)c1ccc(NC2OC(CO)C(O)C(O)C2O)cc1` (stereo not drawn), the activity change, negative = inhibition was 4.39% (inactive).

As to `O=C(Nc1ccccc1-c1cn2c(CN3CCNCC3)csc2n1)c1cnc2ccccc2n1`, the activity change, negative = inhibition is -11.3% (inactive).

For the molecule `COc1cc2c(cc1OC)CN(CCc1ccc(NC(=O)c3cc(OC)c(OC)cc3NC(=O)c3cnc4ccccc4c3)cc1)CC2`, the activity change, negative = inhibition was 1.38% (inactive).

`c1ccc2[nH]c(-c3nc4ccccc4[nH]3)nc2c1`: the activity change, negative = inhibition is 156% (inactive).

On to `C=CC(=O)Nc1cc2c(Nc3ccc(F)c(Cl)c3)ncnc2cc1C#CC(C)(C)N1CCN(C)CC1`, for which the activity change, negative = inhibition is -57.7% (inactive).

`O=C(N[C@@H]1CC[C@@H](c2cccc(F)c2F)CN(CC(F)(F)F)C1=O)N1CCC(n2c(=O)[nH]c3ncccc32)CC1`: the activity change, negative = inhibition was 5.74% (inactive).

Turning to `O=C(NCCN1CCOCC1)c1ccc(Cl)cc1`, the activity change, negative = inhibition was -0.363% (inactive).

Take `COC(=O)c1c(C)c2c(c(C)c1O)OC(=O)c1c(C)c(Cl)c(O)c(Cl)c1O2`: the activity change, negative = inhibition was -3.73% (inactive).

On to `O=c1[nH]c(-c2ccc(C(F)(F)F)cc2)nc2c1CSCC2`, for which the activity change, negative = inhibition is 29.4% (inactive).

As to `CC(NCCc1ccc(O)cc1)C(O)c1ccc(O)cc1` (stereo not drawn), the activity change, negative = inhibition was 1.92% (inactive) and 4.83% (inactive).

`COc1c2c(cc3occ(-c4ccc5c(c4)OCO5)c(=O)c13)OC(C)(C)C=C2`: the activity change, negative = inhibition was -31.2% (inactive).

For `Cn1cnc([N+](=O)[O-])c1Sc1ncnc2nc[nH]c12`, the activity change, negative = inhibition was -68.2% (inactive) and -74.1% (active).

Consider `Cc1cc2c(OCC(CNC(C)(C)C)OC(=O)c3ccccc3)cccc2[nH]1` (stereo not drawn), for which the activity change, negative = inhibition was 18.3% (inactive).

Consider `CCOC(=O)C12CC1/C(=N/O)c1ccccc1O2` (stereo not drawn), for which the activity change, negative = inhibition was 10.1% (inactive).

For the molecule `CNCC(=O)O`, the activity change, negative = inhibition is -1.68% (inactive).

Turning to `COc1ccc(C2(O)CCC(N3CC[C@@H](NC(=O)CNC(=O)c4cccc(C(F)(F)F)c4)C3)CC2)cn1` (stereo partly drawn), the activity change, negative = inhibition is 4.89% (inactive).

`COc1cc(/C=C/C(=O)O)cc(OC)c1O`: the activity change, negative = inhibition was -2.18% (inactive).

For the molecule `Cc1ccc(-c2nn(C(C)(C)C)c3ncnc(N)c23)cc1`, the activity change, negative = inhibition was -88.2% (active) and -83% (active).

As for `OCCN1CCN(CCCN2c3ccccc3Sc3ccc(C(F)(F)F)cc32)CC1`, the activity change, negative = inhibition was -60% (inactive) and -63.7% (inactive).

For `CS(=O)(=O)c1ccc(-c2cc(Br)sc2-c2ccc(F)cc2)cc1`, the activity change, negative = inhibition was 22.9% (inactive) and 24.6% (inactive).

On to `C=C1C2CC[C@@]3(C)[C@H](c4ccoc4)OC(=O)C[C@]13O[C@H]1CC(=O)C(C)(C)[C@H](C(O)C(=O)OC)[C@@]21C` (stereo partly drawn), for which the activity change, negative = inhibition was -2.51% (inactive).

In the case of `CCC(C(=O)O)c1ccc(N2Cc3ccccc3C2=O)cc1` (stereo not drawn), the activity change, negative = inhibition was 122% (inactive).

In the case of `CC(=O)CC(=O)O`, the activity change, negative = inhibition was -0.799% (inactive).

As to `CC(=O)c1c(O)c(C)c(O)c2c1OC1=CC(=O)C(C(C)=O)C(=O)[C@@]12C` (stereo partly drawn), the activity change, negative = inhibition is 16.8% (inactive).

`N#Cc1cc2c(OCC(O)CN3CCN(C(c4ccccc4)c4ccccc4)CC3)cccc2[nH]1` (stereo not drawn): the activity change, negative = inhibition is -30% (inactive).

Consider `CCCCCC/C=C/C=C\CCCCCCCC(=O)O`, for which the activity change, negative = inhibition is 9.04% (inactive).

Regarding `C[N+]1(C)C2CC[C@H]1CC(OC(=O)C(O)c1ccccc1)C2` (stereo partly drawn), the activity change, negative = inhibition is 10.1% (inactive).

With `CC(=O)O[C@H]1Cc2ccccc2N(C(N)=O)c2ccccc21`, the activity change, negative = inhibition is 8.82% (inactive).

As to `CC/C=C\C/C=C\C/C=C\CCCCCCCC(=O)O`, the activity change, negative = inhibition is 11.4% (inactive).

Consider `C[C@@H](Oc1cc(-n2cnc3ccc(CN4CCN(C)CC4)cc32)sc1C(N)=O)c1ccccc1C(F)(F)F`, for which the activity change, negative = inhibition was -75.7% (active).

For `CS(=O)(=O)c1ccc(-c2cnc(N)c(C(=O)Nc3ccccc3)n2)cc1`, the activity change, negative = inhibition is -81.9% (active).

With `Cc1cc(F)c(Nc2ncnc3cc(OCc4ccccc4)ccc23)cc1O`, the activity change, negative = inhibition is -65.2% (inactive) and -70.4% (active).

For `CSc1nc(NC2CCCC2)c([N+](=O)[O-])c(NC2CCCC2)n1`, the activity change, negative = inhibition is 15.2% (inactive) and 17.7% (inactive).

On to `CN1C(C(=O)Nc2ccccn2)C(=O)c2ccccc2S1(=O)=O` (stereo not drawn), for which the activity change, negative = inhibition was 35.3% (inactive) and 14.6% (inactive).

As to `OCc1ccc(O[C@@H]2O[C@@H](CO)[C@@H](O)[C@H](O)[C@H]2O)cc1`, the activity change, negative = inhibition was -0.0846% (inactive).

Consider `CCCCCCCCCCCCC/C=C/[C@@H](O)[C@H](CO)NC(C)=O`, for which the activity change, negative = inhibition is 16.6% (inactive).

Turning to `CC(C)(C)c1cnc(CSc2cnc(NC(=O)C3CCNCC3)s2)o1`, the activity change, negative = inhibition was -71.7% (active).

As for `O=Nc1c(-c2c(O)[nH]c3ccccc23)[nH]c2ccccc12`, the activity change, negative = inhibition is -74.5% (active).

Turning to `O=C(O)[C@H]1CN(C/C=C/P(=O)(O)O)CCN1`, the activity change, negative = inhibition is -6.53% (inactive).

Turning to `Cn1cccc1/C=C1\C(=O)NC(=O)c2ccccc21`, the activity change, negative = inhibition was -4.19% (inactive).

As to `FC(F)OC(Cl)C(F)(F)F` (stereo not drawn), the activity change, negative = inhibition was 4.04% (inactive).

With `Cc1[nH]c(/C=C2\C(=O)Nc3ccc(S(=O)(=O)N(C)c4cccc(Cl)c4)cc32)c(C)c1C(=O)N1CCN(C)CC1`, the activity change, negative = inhibition was -35.8% (inactive).

For the molecule `OCC1OC(n2cnc3c(NC4CCCC4)nc(Cl)nc32)C(O)C1O` (stereo not drawn), the activity change, negative = inhibition is -5.92% (inactive).

Take `c1ncc(CC2CCNCC2)[nH]1`: the activity change, negative = inhibition is 9.05% (inactive) and 12.6% (inactive).
